Test [1] relates to XIP peptide (Xip251-270) binding. Briefly: XIP fragment 251-270 binding compounds – biochemical, small-molecule microarray, fluorescence 635/667 nm, 0.1 µg/mL protein, primary screen (AID 1182). The note with it: fluorescent protein binding, 635 nm, higher = more signal, called active from +8 up or from −8 down.
The subject of a further test is XIP peptide (Xip251-270). Briefly: compounds binding XIP fragment 251-270 – biochemical, small-molecule microarray, fluorescence 635/667 nm, 0.5 µg/mL protein, primary screen (AID 1183). Conditions: fluorescence 635 nm, higher = more signal.
Test [2] in a line: blood-stage malaria parasite viability loss – strain 3D7, DAPI fluorescence, 100 nL, primary screen (AID 1184).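 Note: parasites grown inside human red blood cells in medium with human serum.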 Conditions: P. falciparum 3D7 growth, 3 d, higher = more signal.
Test [3] deals with Homeobox protein Hox-A13 (Mus musculus) (UniProt Q62424). Briefly: disruptors of Hoxa13 oligonucleotide interaction – biochemical, fluorescence polarization, labeled oligonucleotide, primary screen (AID 1185). The note with it: Hoxa13:DNA binding, 15 min, higher = more signal, called active from +8 up or from −8 down. On the technique in general: Fluorescence polarisation rises when a labelled molecule tumbles more slowly, as on binding a larger partner.

Test [4] in a line: blockers of DNA damage checkpoint Chk1 activation – imaging, HeLa, hydroxyurea, phospho-Chk1 antibody, percent positive cells, primary screen (AID 1186). The note with it: hydroxyurea-induced phospho-Chk1 immunofluorescence imaging, higher = more signal.
Test [5] in a line: blockers of DNA damage checkpoint Chk1 activation – imaging, HeLa, hydroxyurea, phospho-Chk1 nuclear intensity, primary screen (AID 1187). The note with it: hydroxyurea-induced phospho-Chk1 immunofluorescence imaging, higher = more signal.

SMILES strings stand for the structures. Calls of active or inactive are those of the source. Unless noted, the rule behind the calls is not given here.

Homeobox protein Hox-A13 (Mus musculus), sequence (Q62424 whole entry, looked up): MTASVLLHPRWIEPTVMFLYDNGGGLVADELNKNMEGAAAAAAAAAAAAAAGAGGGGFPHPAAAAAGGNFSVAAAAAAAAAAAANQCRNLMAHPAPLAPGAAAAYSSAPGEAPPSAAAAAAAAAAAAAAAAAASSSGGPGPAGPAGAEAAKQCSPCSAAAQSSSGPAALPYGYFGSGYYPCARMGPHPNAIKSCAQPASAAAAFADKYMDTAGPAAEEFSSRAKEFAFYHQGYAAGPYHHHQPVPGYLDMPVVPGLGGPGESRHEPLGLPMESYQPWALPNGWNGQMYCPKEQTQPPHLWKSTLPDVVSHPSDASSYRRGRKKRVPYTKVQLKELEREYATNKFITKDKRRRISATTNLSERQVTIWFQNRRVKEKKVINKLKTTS

`CCOC(=O)C[C@H]1[C@H](OC(=O)c2ccc(C(=O)c3ccccc3)cc2)[C@@H](NC(=O)c2ccc3ccccc3n2)c2cc(OCCCO)ccc2N1C(=O)c1ccccc1`: the composite z-score in test [1] was -0.021 (inactive); with XIP peptide (Xip251-270), 0.545. In addition, the z-score is -0.894 in test [2], -1.37 (inactive) in test [3], 0.645 (inactive) in test [4] and 0.334 (inactive) in test [5].
Regarding `C=CCNC(=O)[C@H]1[C@@H]2C(=O)O[C@@H](c3ccccc3)[C@@H](c3ccccc3)N2[C@@H](c2ccccc2OCCO)[C@]12C(=O)Nc1ccc(C#CCCO)cc12`, the composite z-score was 0.749 (inactive) in test [1] and 0.369 with XIP peptide (Xip251-270). Further, the z-score in test [2] is -2.08; in test [3], -3.91 (inactive); in test [4], -0.677 (inactive); in test [5] it was -1.24 (inactive).
As to `CCOC(=O)C[C@H]1[C@H](OC(=O)c2ccc(C(=O)c3ccccc3)cc2)[C@@H](NC(=O)c2ccccc2)c2cc(OCCCO)ccc2N1C(=O)c1ccc2ccccc2n1`, the composite z-score in test [1] was 0.0933 (inactive); with XIP peptide (Xip251-270), 0.0113. The z-score in test [2] is -1.43; in test [3], -3.02 (inactive); in test [4], 0.193 (inactive); in test [5], -0.363 (inactive).
On to `CCOC(=O)C[C@H]1[C@H](OC(=O)c2ccc(C(=O)c3ccccc3)cc2)[C@@H](NC(=O)CC(C)C)c2cc(OCCCO)ccc2N1C(=O)c1ccc2ccccc2n1`, for which the composite z-score was 1.24 (inactive) in test [1] and 0.642 in the test on XIP peptide (Xip251-270). Moreover, the z-score in test [2] was -0.057; in test [3], -2.72 (inactive); in test [4] it was -0.776 (inactive); in test [5], -0.687 (inactive).
With `Cc1ccccc1C(O)C1C=CC2C(=O)N(c3ccccc3)C(=O)C2N1Nc1ccc(C(C)C)cc1` (stereo unspecified), the composite z-score in test [1] was 0.167 (inactive); with XIP peptide (Xip251-270), 0.599. The z-score was -0.739 in test [2], -1.77 (inactive) in test [3], 0.524 (inactive) in test [4] and 0.118 (inactive) in test [5].
On to `COCC(=C=CC[C@@H](O)c1cccc(OCCO)c1)C[C@@H](O)c1ccccn1`, for which the composite z-score in test [1] is 1.36 (inactive); in the test with XIP peptide (Xip251-270), 0.141. Further, the z-score in test [2] is -1.2; in test [3] it was -4.8 (inactive); in test [4] it was -1.08 (inactive); in test [5] it was -0.725 (inactive).
Regarding `CC(CO)N1C(=O)[C@@H]2C3C(=O)OCCC/C=C\[C@H]3OC23C=CCN(C(C)(C)C)C(=O)[C@@H]13` (stereo partly specified), the figures for the composite z-score (in test [1]; in the test with XIP peptide (Xip251-270)) were 0.453 (inactive) and -0.0516, respectively. Moreover, the z-score was 0.67 in test [2], -4.72 (inactive) in test [3], -0.423 (inactive) in test [4] and -1.21 (inactive) in test [5].
As to `CCOC(=O)C[C@H]1[C@H](OC(=O)c2ccccc2-c2ccccc2)[C@@H](NC(=O)CC(C)C)c2cc(OCCCO)ccc2N1C(=O)Cc1ccc(OC)cc1`, the composite z-score in test [1] is -0.245 (inactive); with XIP peptide (Xip251-270), -0.328. In addition, the z-score is -0.106 in test [2], -5.17 (inactive) in test [3], 0.34 (inactive) in test [4] and 0.524 (inactive) in test [5].
For `O=C1c2ccccc2[C@](Cc2ccccc2I)(C(=O)NCCN2CCOCC2)[C@H](c2ccc(CO)cc2)N1Cc1ccccc1Cl`, the composite z-score in test [1] is 1.08 (inactive); in the test with XIP peptide (Xip251-270), 0.862. For the same compound, the z-score was -1.47 in test [2], -4.29 (inactive) in test [3], -0.206 (inactive) in test [4] and -0.183 (inactive) in test [5].
For the compound `CC#CC(=O)Oc1ccccc1C=CC(=O)OCC`, the composite z-score is 0.0524 (inactive) in test [1] and 0.106 in the test with XIP peptide (Xip251-270). The z-score was -0.418 in test [2], -2.38 (inactive) in test [3], 0.367 (inactive) in test [4] and 0.195 (inactive) in test [5].
`NC(=O)NCC#Cc1ccc2c(c1)[C@]1(C(=O)N2)[C@H](c2ccccc2OCCO)N2[C@H](c3ccccc3)[C@H](c3ccccc3)OC(=O)[C@H]2[C@@H]1C(=O)Nc1nc2ccccc2s1`: the results for the composite z-score (in test [1]; with XIP peptide (Xip251-270)) were 0.213 (inactive) and 0.324, respectively. In addition, the z-score in test [2] is -1.89; in test [3] it was 1.61 (inactive); in test [4], 0.164 (inactive); in test [5], 0.212 (inactive).
In the case of `[N-]=[N+]=NCc1ccccc1C[C@]1(C(N)=O)COC(c2ccc(OCCCO)cc2)=N1`, the values for the composite z-score (in test [1]; with XIP peptide (Xip251-270)) were 0.154 (inactive) and 0.817, respectively. Further, the z-score in test [2] is -0.486; in test [3], -4.67 (inactive); in test [4], -0.913 (inactive); in test [5], -0.959 (inactive).
For the compound `C=CCN1C(=O)[C@]2(O[C@H](CCn3cc([C@H](O)c4ccccc4)nn3)[C@@H]([Si](C)(C)c3ccc(OC)cc3)[C@@H]2C)c2cc(N3CCC3=O)ccc21`, the composite z-score in test [1] was 0.393 (inactive); in the test on XIP peptide (Xip251-270) it was 0.128. Further, the z-score is -2.89 in test [2], -5.76 (inactive) in test [3], -0.318 (inactive) in test [4] and -0.171 (inactive) in test [5].
As for `C=CCC(OC(C)=O)[C@@H]1[C@@H](N(Cc2cc3ccccc3o2)C(=O)c2cccc3ccccc23)c2cc(OCCCO)ccc2N1C(=O)c1ccc(-c2ccccc2)cc1` (stereo partly specified), the composite z-score in test [1] was 0.277 (inactive); in the test with XIP peptide (Xip251-270), 0.287. Moreover, the z-score in test [2] is -3.01; in test [3] it was -0.424 (inactive); in test [4] it was 0.0396 (inactive); in test [5], 0.577 (inactive).
Regarding `CC(C)C(O)C1C=CC2C(=O)N(c3ccccc3)C(=O)C2N1Nc1ccc([N+](=O)[O-])cc1` (stereo unspecified), the values for the composite z-score (in test [1]; with XIP peptide (Xip251-270)) were -0.354 (inactive) and -0.266, respectively. Besides, the z-score in test [2] was 0.935; in test [3] it was -3.78 (inactive); in test [4], 0.659 (inactive); in test [5], -0.404 (inactive).
Turning to `COc1cccc(-c2cccc(=O)o2)c1`, the composite z-score is -0.256 (inactive) in test [1] and 0.688 with XIP peptide (Xip251-270). The z-score is 0.0459 in test [2], -2.09 (inactive) in test [3], 0.317 (inactive) in test [4] and -0.169 (inactive) in test [5].
As for `COC(=O)[C@@]1(Cc2ccc(OC)cc2)[C@@H]2C(=CC(=O)[C@H]2CC(=O)C(=O)N2CCCC2)CN1C(=O)c1ccccc1`, the composite z-score in test [1] is -0.406 (inactive); in the test on XIP peptide (Xip251-270), 0.161. For the same compound, the z-score in test [2] is -0.918; in test [3] it was -2.39 (inactive); in test [4], -0.0101 (inactive); in test [5] it was -0.277 (inactive).
`C=C(/C(=C/C[C@H](OC(C)=O)c1ccccc1OCCO)c1cnc2ccccc2c1)C(C)C`: the composite z-score in test [1] was 0.609 (inactive); in the test with XIP peptide (Xip251-270) it was -0.167. Also, the z-score in test [2] is -2.76; in test [3], -5.41 (inactive); in test [4] it was 0.284 (inactive); in test [5], -0.141 (inactive).
For the compound `[N-]=[N+]=Nc1ccccc1[C@@H]1OC(c2ccc(OCCCO)cc2)=N[C@]1(CCS(=O)(=O)c1ccccc1)C(N)=O`, the composite z-score is 1 (inactive) in test [1] and 0.629 in the test on XIP peptide (Xip251-270). For the same compound, the z-score in test [2] is -2.04; in test [3], -4.11 (inactive); in test [4], -0.154 (inactive); in test [5], -0.0216 (inactive).
`CN(C)CCCCCCNC(=O)[C@H]1C[C@H]2C(=O)N[C@@H](CCCCN)C(=O)N2[C@H]1c1cccc(OCCO)c1`: the composite z-score in test [1] was 0.867 (inactive); in the test on XIP peptide (Xip251-270), 0.727. In addition, the z-score in test [2] is 1.05; in test [3], -2.01 (inactive); in test [4], -0.198 (inactive); in test [5] it was -0.0886 (inactive).
Consider `CCCC[C@@H]1C[C@H]1[C@@H](NC(=O)c1ccco1)c1ccccc1C(F)(F)F`, for which the figures for the composite z-score (in test [1]; in the test with XIP peptide (Xip251-270)) were 0.259 (inactive) and -0.623, respectively. Besides, the z-score in test [2] was -0.7; in test [3], 2.24 (inactive); in test [4], 0.445 (inactive); in test [5] it was -0.353 (inactive).
Regarding `C=CCC(OC(C)=O)[C@@H]1[C@@H](N(Cc2cccc3ccccc23)C(=O)c2ccc(-c3ccccc3)cc2)c2cc(OCCCO)ccc2N1C(=O)c1ccc2ccccc2c1` (stereo partly specified), the composite z-score is -0.176 (inactive) in test [1] and 0.0439 in the test on XIP peptide (Xip251-270). In addition, the z-score was -1.55 in test [2], -1.35 (inactive) in test [3], 0.145 (inactive) in test [4] and -0.0284 (inactive) in test [5].
On to `C=CCOC(=O)[C@H]1[C@@H]2C(=O)O[C@@H](c3ccccc3)[C@@H](c3ccccc3)N2[C@@H](c2ccc(OCCOC(=O)[C@H]3C[C@H]4C(=O)N[C@@H](CCCCN(C)C)C(=O)N4[C@H]3c3ccc(O)cc3)cc2)[C@]12C(=O)Nc1ccc(I)cc12`, for which the figures for the composite z-score (in test [1]; with XIP peptide (Xip251-270)) were 0.768 (inactive) and 0.791, respectively. Besides, the z-score was -0.193 in test [2], -4.89 (inactive) in test [3], 0.622 (inactive) in test [4] and -0.163 (inactive) in test [5].
On to `COCCOC(=O)N1C(=O)[C@@]2(c3cc(C#CC4(O)CCCCCC4)ccc31)[C@H](c1ccccc1OCCO)N1[C@H](c3ccccc3)[C@H](c3ccccc3)OC(=O)[C@H]1[C@@H]2C(=O)N1CCN(c2ncccn2)CC1`, for which the composite z-score is -0.0186 (inactive) in test [1] and 0.744 with XIP peptide (Xip251-270). The z-score is -2.23 in test [2], -0.571 (inactive) in test [3], -0.353 (inactive) in test [4] and -0.189 (inactive) in test [5].
In the case of `O=C1O[C@H](c2ccccc2)[C@H](c2ccccc2)N2[C@H]1[C@@H](C(=O)N1CCCCCCC1)[C@]1(C(=O)Nc3ccc(C#CCCO)cc31)[C@H]2c1ccccc1OCCO`, the composite z-score in test [1] was 9.51 (active); with XIP peptide (Xip251-270) it was 1.07. In addition, the z-score in test [2] was -2.07; in test [3], 4.52 (inactive); in test [4], 0.208 (inactive); in test [5], 0.259 (inactive).
Take `O=C1C[C@@](C(=O)NC2CC2)(c2ccc([N+](=O)[O-])cc2)[C@@H](c2ccc(CO)cc2I)N1C1CCCCC1`: the figures for the composite z-score (in test [1]; in the test with XIP peptide (Xip251-270)) were 0.0057 (inactive) and 0.693, respectively. For the same compound, the z-score was -1.28 in test [2], -4.72 (inactive) in test [3], -0.254 (inactive) in test [4] and -0.233 (inactive) in test [5].

The values are drawn from PubChem BioAssay.
